Measurements taken from PubChem BioAssay (NCI).
The panel holds about 79,000 compounds, 15% with a hit somewhere; the sample as a whole holds those more often. Values without a mark were called inactive. Calls of active or inactive are those of the source. No stated cut-off is given here; in the data, active means growth inhibition above about 70%; inactive means the rest.

How the values were obtained:
[1] = NCI Yeast Anticancer Drug Screen. Data for the rad52 strain (AID 147);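 further: 0% = growth of vehicle-treated control cultures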; details: S. cerevisiae rad52 mutant growth inhibition, hits give high values
Procedure, shortened: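 Yeast strain carrying a DNA damage repair alteration was exposed to test compounds. Growth inhibition was measured relative to vehicle-treated controls.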

[2] = NCI Yeast Anticancer Drug Screen. Data for the wt1 strain (AID 149);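 further: 0% = growth of vehicle-treated wt1 cultures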; details: S. cerevisiae wt1 strain (SPY 50644) growth inhibition, hits give high values
Procedure, shortened: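 Measured: growth of wt1 yeast under compound versus vehicle treatment, reported as inhibition.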

[3] = NCI Yeast Anticancer Drug Screen. Data for the rad50EPP+ strain (AID 151);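 further: 0% = growth of vehicle-treated control cultures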; details: S. cerevisiae rad50 mutant strain, hits give high values
Procedure, shortened: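 Yeast strain carrying rad50 alteration (rad50EPP+) exposed to compounds; growth inhibition measured relative to vehicle-treated controls.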

[4] = NCI Yeast Anticancer Drug Screen. Data for the rad50 strain (AID 155);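 further: 0% = growth of vehicle-only cultures of the same strain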; details: S. cerevisiae rad50 strain growth inhibition, hits give high values
Procedure, shortened: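 Growth of the mutant yeast was measured after compound exposure and referenced to vehicle-treated cultures.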

[5] = NCI Yeast Anticancer Drug Screen. Data for the mec2-1 strain (AID 157); details: S. cerevisiae mec2-1 strain, hits give high values
Procedure, shortened: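 mec2-1 yeast strain, carrying an alteration in DNA damage repair or cell cycle control, was exposed to compounds; growth inhibition was measured relative to vehicle-treated controls.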

[6] = NCI Yeast Anticancer Drug Screen. Data for the rad14 strain (AID 159);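 further: 0% = growth of vehicle-treated control cultures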; details: S. cerevisiae rad14 strain growth inhibition, hits give high values
Procedure, shortened: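 Here, inhibition of yeast growth was measured after compound exposure, using a strain with a genetic defect in DNA damage repair and vehicle-treated cultures as the reference.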

[7] = NCI Yeast Anticancer Drug Screen. Data for the sgs1 mgt1 strain (AID 161);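 further: 0% = growth of cultures given vehicle only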; details: S. cerevisiae sgs1 mgt1 strain, hits give high values
Procedure, shortened: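 This yeast growth screen uses a strain with defined DNA-repair lesions; compound-treated growth is compared with vehicle-treated growth.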

[8] = NCI Yeast Anticancer Drug Screen. Data for the CLN2oe strain (AID 163);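 further: 0% = growth of vehicle-only control cultures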; details: S. cerevisiae CLN2oe strain, hits give high values
Procedure, shortened: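 Yeast cells carrying a defined cell-cycle control alteration were exposed to test compounds. Growth inhibition was scored against vehicle-treated control cultures.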

[9] = NCI Yeast Anticancer Drug Screen. Data for the bub3 strain (AID 167); details: S. cerevisiae bub3 mutant strain, hits give high values
Procedure, shortened: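 Whole-cell yeast assay. The mutant strain was incubated with compounds, and growth inhibition was determined by comparison with vehicle-treated cells.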

[10] = NCI Yeast Anticancer Drug Screen. Data for the wt2 strain (AID 169);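 further: 0% = growth of vehicle-treated yeast cultures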; details: S. cerevisiae wt2 strain growth inhibition, hits give high values
Procedure, shortened: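 Yeast cells were exposed to test compounds, and growth inhibition was measured relative to vehicle-treated controls.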

[11] = NCI Yeast Anticancer Drug Screen. Data for the mlh1 strain (AID 171);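 further: 0% = growth of vehicle-treated control cultures of the same strain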; details: S. cerevisiae mlh1 strain growth inhibition, hits give high values
Procedure, shortened: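 Yeast carrying a defined genetic alteration in DNA damage repair or cell cycle control were exposed to test compounds. Growth inhibition was measured relative to vehicle-treated controls.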

[12] = NCI Yeast Anticancer Drug Screen. Data for the sgs1 strain (AID 173);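 further: 0% = growth of vehicle-only control cultures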; details: S. cerevisiae sgs1 mutant, hits give high values
Procedure, shortened: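 Yeast mutant strains carrying defined defects in DNA damage repair or cell cycle control were exposed to test compounds. Growth inhibition was scored against vehicle-treated controls.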

[13] = NCI Yeast Anticancer Drug Screen. Data for the mlh1 rad18 strain (AID 175); details: S. cerevisiae mlh1 rad18 strain growth inhibition, hits give high values
Procedure, shortened: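 Growth inhibition of the yeast strain was measured after compound exposure and expressed relative to vehicle-treated controls. The strain carries defined defects in DNA damage repair.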

[14] = NCI Yeast Anticancer Drug Screen. Data for the rad18 strain (AID 177); details: S. cerevisiae rad18 mutant growth inhibition, hits give high values
Procedure, shortened: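 Yeast carrying a defined DNA damage repair alteration were exposed to compounds. Growth inhibition was expressed relative to vehicle-treated controls.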

[15] = at 5.0 µM (retest, dose inferred, filed as 0.5)
[16] = at 50.0 µM (retest, dose inferred, filed as 5.0)

## Cc1ccc(S(=O)(=O)N/N=C/C2(c3ccccc3)c3ccccc3-c3ccccc32)cc1
[1]; at 1.2 µM
  growth inhibition: 41%
[1]; at 3.7 µM
  growth inhibition: 45%
[1]; at 11.0 µM
  growth inhibition: 79% (active)
[1]; at 33.0 µM
  growth inhibition: 93% (active)
[1]; at 100.0 µM
  growth inhibition: 86% (active)
[2]; at 1.2 µM
  growth inhibition: 25%
[2]; at 3.7 µM
  growth inhibition: 13%
[2]; at 11.0 µM
  growth inhibition: 34%
[2]; at 33.0 µM
  growth inhibition: 87% (active)
[2]; at 100.0 µM
  growth inhibition: 83% (active)
[3]; at 1.2 µM
  growth inhibition: 11%
[3]; at 3.7 µM
  growth inhibition: 2%
[3]; at 11.0 µM
  growth inhibition: 17%
[3]; at 33.0 µM
  growth inhibition: -8%
[3]; at 100.0 µM
  growth inhibition: -37%
[4]; at 1.2 µM
  growth inhibition: 4%
[4]; at 3.7 µM
  growth inhibition: 36%
[4]; [15]
  growth inhibition: 38%
[4]; at 11.0 µM
  growth inhibition: 82% (active)
[4]; at 33.0 µM
  growth inhibition: 90% (active)
[4]; [16]
  growth inhibition: 92% (active)
[4]; at 50.0 µM
  growth inhibition: 29.5%
[4]; at 100.0 µM
  growth inhibition: 77% (active)
[5]; at 1.2 µM
  growth inhibition: 25%
[5]; at 3.7 µM
  growth inhibition: 15%
[5]; [15]
  growth inhibition: 22%
[5]; at 11.0 µM
  growth inhibition: 27%
[5]; at 33.0 µM
  growth inhibition: 78% (active)
[5]; [16]
  growth inhibition: 93% (active)
[5]; at 50.0 µM
  growth inhibition: 7.7%
[5]; at 100.0 µM
  growth inhibition: 84% (active)
[6]; at 1.2 µM
  growth inhibition: 9%
[6]; at 3.7 µM
  growth inhibition: 9%
[6]; at 11.0 µM
  growth inhibition: 45%
[6]; at 33.0 µM
  growth inhibition: 86% (active)
[6]; at 100.0 µM
  growth inhibition: 86% (active)
[7]; [15]
  growth inhibition: 31%
[7]; [16]
  growth inhibition: 93% (active)
[7]; at 50.0 µM
  growth inhibition: 33.8%
[8]; at 1.2 µM
  growth inhibition: 37%
[8]; at 3.7 µM
  growth inhibition: 38%
[8]; at 11.0 µM
  growth inhibition: 80% (active)
[8]; at 33.0 µM
  growth inhibition: 91% (active)
[8]; at 100.0 µM
  growth inhibition: 76% (active)
[9]; at 1.2 µM
  growth inhibition: 19%
[9]; at 3.7 µM
  growth inhibition: 9%
[9]; [15]
  growth inhibition: 20%
[9]; at 11.0 µM
  growth inhibition: 54%
[9]; at 33.0 µM
  growth inhibition: 88% (active)
[9]; [16]
  growth inhibition: 90% (active)
[9]; at 50.0 µM
  growth inhibition: 29.1%
[9]; at 100.0 µM
  growth inhibition: 62%
[10]; at 1.2 µM
  growth inhibition: -8%
[10]; at 3.7 µM
  growth inhibition: 18%
[10]; at 11.0 µM
  growth inhibition: 76% (active)
[10]; at 33.0 µM
  growth inhibition: 91% (active)
[10]; at 100.0 µM
  growth inhibition: 80% (active)
[11]; at 1.2 µM
  growth inhibition: 21%
[11]; at 3.7 µM
  growth inhibition: 7%
[11]; at 11.0 µM
  growth inhibition: 30%
[11]; at 33.0 µM
  growth inhibition: 61%
[11]; at 100.0 µM
  growth inhibition: 71% (active)
[12]; at 1.2 µM
  growth inhibition: 16%
[12]; at 3.7 µM
  growth inhibition: 15%
[12]; at 11.0 µM
  growth inhibition: 45%
[12]; at 33.0 µM
  growth inhibition: 82% (active)
[12]; at 100.0 µM
  growth inhibition: 80% (active)
[13]; [15]
  growth inhibition: 79% (active)
[13]; [16]
  growth inhibition: 91% (active)
[13]; at 50.0 µM
  growth inhibition: 70.5% (active)
[14]; at 1.2 µM
  growth inhibition: 50%
[14]; at 3.7 µM
  growth inhibition: 52%
[14]; at 11.0 µM
  growth inhibition: 80% (active)
[14]; at 33.0 µM
  growth inhibition: 91% (active)
[14]; at 100.0 µM
  growth inhibition: 89% (active)
